MITF primary = MITF inhibitors, primary screen, biochemical, AlphaScreen, human; AlphaScreen MITF homodimerization, bead proximity signal; inhibition, % at 2.6 µM; hit rate 0.91% among 650,000; in the data active = inhibition above about 50%
FBW7 act = FBW7 E3 ligase activators, primary screen, biochemical, AlphaScreen, human; AID 1259310, 2017; F-box/WD repeat-containing protein 7 (Homo sapiens), Q969H0; AlphaScreen FBW7–phospho-cyclin E peptide binding, activator screen; normalized activity (activation), % at 26.1 µM; hit rate 0.13% among 650,000; in the data active = normalized activity above about 1.9%;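 also: purified mutant Fbw7 with reduced substrate affinity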
GPR151 ag = activators of human GPR151, primary screen, cell-based, PathHunter beta-arrestin, luminescence. G-protein coupled receptor 151 (Homo sapiens), Q8TDV0. PathHunter beta-arrestin GPR151 cells. activation, % at 11.2 µM. hit rate 1% among 650,000. AID 1508602, 2020; in the data active = activation above about 4.9%
Target sequence (Q8TDV0 whole entry, looked up): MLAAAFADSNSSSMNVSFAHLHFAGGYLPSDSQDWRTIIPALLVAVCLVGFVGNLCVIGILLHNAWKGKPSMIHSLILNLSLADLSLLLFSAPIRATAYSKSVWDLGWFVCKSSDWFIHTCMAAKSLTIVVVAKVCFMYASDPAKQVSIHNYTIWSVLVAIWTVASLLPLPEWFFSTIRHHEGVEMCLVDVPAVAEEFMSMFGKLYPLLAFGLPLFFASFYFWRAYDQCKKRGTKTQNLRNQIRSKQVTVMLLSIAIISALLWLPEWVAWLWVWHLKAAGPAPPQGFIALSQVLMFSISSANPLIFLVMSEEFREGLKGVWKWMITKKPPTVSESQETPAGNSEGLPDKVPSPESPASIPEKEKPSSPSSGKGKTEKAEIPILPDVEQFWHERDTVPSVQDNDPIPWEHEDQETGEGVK
TEAD-YAP block = TEAD-YAP interaction inhibition, primary screen, TEAD-YAP interaction inhibitor project, luminescence, HEK-TIYL cells; TEAD-Gal4/YAP UAS-luciferase luminescence; inhibition, % at 9.12 µM; hit rate 1.4% among 640,000; AID 1259422, 2018; in the data active = inhibition above about 32%
GPR151 conf act = GPR151 activators, triplicate retest, confirmation, cell-based, PathHunter beta-arrestin, luminescence. shares compounds with GPR151 ag. GPR151 PathHunter beta-arrestin cells, 90 min; % of EA-reagent control over plate median. activation, % at 11.2 µM. 6,700 tested, under 10 active;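 active = mean percent activation across replicates above the confirmation screen cutoff of 4.91%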
GPR119 counter = GPR119 activators in beta-arrestin cells, counter-screen for GPR151 activator project, cell-based, PathHunter beta-arrestin, luminescence, triplicate; shares compounds with GPR151 ag; 90 min; 0 = compound-well median, 100 = enzyme-acceptor control; activation, % at 11.2 µM; hit rate 0.3% among 6,700; AID 1508611, 2020;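 active = mean percent activation in the counterscreen above 29.09%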;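 also: counterscreen on off-target GPR119 to flag nonselective hits from the GPR151 activator screen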
Each line names hits and unclear results; the compound was inactive in the other large screens (follow-up assays come after a bar, where shown); ! = a repeat was not active. Shown are actives, neighbours in structure and some others; about 3.5% of the full set was active somewhere.

COC(=O)C1=C(C)N(c2ccc(C(C)C)cc2)C(=O)/C1=C\c1ccco1	GPR151 ag 6.0 | GPR151 conf act inactive | GPR119 counter inactive
COc1ccccc1NC(=O)N1CCC(C(=O)c2ccc(F)cc2)CC1	GPR151 ag 5.7 | GPR151 conf act inactive | GPR119 counter inactive
O=C1N[C@@H](COCc2ccccc2)C(=O)N2CCN(C(=O)Oc3ccc(Cl)cc3)C[C@H]12	none
COc1ccc(CN2CCN(C(=O)c3ccccc3F)CC2)cc1OCc1ccccc1	none
Cn1c(=O)c2c(ncn2CC(=O)N/N=C/c2cccc(F)c2)n(C)c1=O	GPR151 ag 5.6 | GPR151 conf act inactive | GPR119 counter inactive
CC1=C(C(=O)OCC(C)C)C(c2ccc3c(c2)OCO3)NC(=O)N1 (stereo unspecified)	GPR151 ag 5.9 | GPR151 conf act inactive | GPR119 counter inactive
O=C1CSC(c2ccc(Cl)cc2)N1Cc1cn2ccccc2n1 (stereo unspecified)	GPR151 ag 5.0 | GPR151 conf act inactive | GPR119 counter inactive
O=C(Nc1cc(F)ccc1F)C1CCCN(c2ncnc3c2nc2n3CCCCC2)C1 (stereo unspecified)	GPR151 ag 8.0 | GPR151 conf act inactive | GPR119 counter inactive
C[C@H](O)[C@H]1NC(=O)[C@H]2CN(C(=O)c3ccc4ccccc4c3)CCN2C1=O	GPR151 ag 6.2 | GPR151 conf act inactive | GPR119 counter inactive
COc1cc(/C=C2\C(=O)ON=C2c2ccccc2)ccc1OCc1ccc(Cl)cc1	none
Cn1c2c(c(=O)n(C)c1=O)C(c1ccccc1Cl)CC(=O)N2 (stereo unspecified)	GPR151 ag 8.6 | GPR151 conf act inactive | GPR119 counter inactive
Cc1ccnc(Nc2ccc(N3CCN(C(=O)C4CCCC4)CC3)nn2)c1	GPR151 ag 5.1 | GPR151 conf act inactive | GPR119 counter inactive
C=CCn1c(=O)c(C(=O)Nc2ccc(C)cc2Br)c(O)c2ccccc21	none
COc1ccccc1OCC(=O)N/N=C/c1ccccc1	none
O=C(Nc1nnc(-c2ccc3c(c2)OCCO3)o1)c1ccccc1Oc1ccccc1	none
CCOC(=O)[C@H](CCc1ccccc1)N[C@@H](C)C(=O)N1[C@H](C(=O)O)C[C@@H]2CCC[C@@H]21	GPR151 ag 7.0! | GPR151 conf act inactive | GPR119 counter inactive
COc1ccc(Br)cc1C(=O)NCCCNc1ccc([N+](=O)[O-])cc1Cl	none
COc1ccc(C(=O)C2CCN(CC(=O)Nc3ccccc3)CC2)cc1	none
CCN(C(=O)NCc1noc2ccccc12)c1ccccc1	GPR151 ag 5.6 | GPR151 conf act inactive | GPR119 counter inactive
Cn1c(Nc2nc(Nc3ccc(N4CCOCC4)cc3)c3ncn(CCN4CCCC4=O)c3n2)nc2ccccc21	none
COc1ccc(CNC(=O)C2CCN(C(=O)c3ccc(Br)cc3)CC2)cc1	GPR151 ag 6.4 | GPR151 conf act inactive | GPR119 counter inactive
O=C(NC(c1ccccc1)c1ccccc1)c1ccc([N+](=O)[O-])o1	none
COc1ccccc1OCCCC(=O)Nc1nnc(C2CCCCC2)s1	GPR151 ag 5.2 | GPR151 conf act inactive | GPR119 counter inactive
Cc1ncc(CO)c(/C=N/NC(=O)c2ccc(Cl)c(Cl)c2)c1O	none
CCOc1cc2c3c(c1)C1(OCCO1)C(=O)N3C(C)(C)CC2C (stereo unspecified)	GPR151 ag 5.9 | GPR151 conf act inactive | GPR119 counter inactive
COc1ccc(/C=C2\SC(=N)N(c3nccs3)C2=O)cc1OC	GPR151 ag 5.7 | GPR151 conf act inactive | GPR119 counter inactive
COc1ccc(OC)c(C(C)NC(=O)c2ccc(F)cc2)c1 (stereo unspecified)	GPR151 ag 5.4 | GPR151 conf act inactive | GPR119 counter inactive
CCOC(=O)N1CCN(CC(O)COc2ccc([N+](=O)[O-])cc2)CC1 (stereo unspecified)	GPR151 ag 5.4 | GPR151 conf act inactive | GPR119 counter inactive
Nc1nc(Nc2ccc(F)cc2)sc1C(=O)c1ccccc1	none
